Compounds with a hit are over-represented: about 4.4% of the library has one in this group of screens.
p53ts 32C tox: qHTS Screen for Compounds that Selectively Target Cancer Cells with p53 Mutations: Cytotoxicity of p53ts Cells at the Permissive Temperature; H1299-p53A138V at 32C, ATP luminescence viability, 24 h; Potency, µM (series often up to 46.1 µM), most hits filed as cytotoxic; hit rate 0.93% among 130,000; note: nearly all actives have a fitted effect of over 55% in size
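Cells: H1299 p53ts (A138V), 600/well, pre-incubated 16–30 h at 37C. Cpd up to 46 uM, 24 h, 32C. Readout: ATPlite luminescence, 20 min RT. Normalization: DMSO vs tamoxifen 100 uM. AC50 by Hill equation.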
ALOX12 inhib: qHTS Assay for Inhibitors of 12-hLO (12-human lipoxygenase). purified 12-hLO, xylenol orange hydroperoxide absorbance. Polyunsaturated fatty acid lipoxygenase ALOX12 (Homo sapiens), P18054. Potency, µM (highest dose often 57.1 µM), hits mostly inhibitors. AID 1452, 2008. hit rate 0.12% among 150,000; note: nearly all actives have a fitted effect of over 55% in size
Target sequence (P18054 whole entry, looked up): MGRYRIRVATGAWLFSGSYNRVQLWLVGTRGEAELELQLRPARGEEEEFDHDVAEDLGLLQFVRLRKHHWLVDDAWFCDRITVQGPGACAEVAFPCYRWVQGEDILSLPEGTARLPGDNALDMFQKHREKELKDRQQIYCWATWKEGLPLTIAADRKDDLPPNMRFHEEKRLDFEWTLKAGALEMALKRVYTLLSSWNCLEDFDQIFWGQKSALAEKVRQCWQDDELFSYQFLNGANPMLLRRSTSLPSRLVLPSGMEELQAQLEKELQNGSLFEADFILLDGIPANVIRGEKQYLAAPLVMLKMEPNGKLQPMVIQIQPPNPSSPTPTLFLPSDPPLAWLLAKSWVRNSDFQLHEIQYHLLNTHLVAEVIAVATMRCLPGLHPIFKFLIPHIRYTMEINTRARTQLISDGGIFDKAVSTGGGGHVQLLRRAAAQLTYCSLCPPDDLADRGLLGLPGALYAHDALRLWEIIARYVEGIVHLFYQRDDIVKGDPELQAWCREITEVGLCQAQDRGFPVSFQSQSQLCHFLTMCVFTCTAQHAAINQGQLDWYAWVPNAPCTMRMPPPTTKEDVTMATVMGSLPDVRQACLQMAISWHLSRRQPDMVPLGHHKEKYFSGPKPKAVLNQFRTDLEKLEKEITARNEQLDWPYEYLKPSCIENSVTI
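Hydroperoxide output read as Fe(III)-xylenol orange absorbance, 573-to-405 nm ratio, after 30 min reaction with 40 uM arachidonic acid. Enzyme: 150 nM purified human 12hLO, 15 min compound preincubation; 25 mM Hepes pH 7.0, room temperature.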
HPGD inh: qHTS Assay for Inhibitors of HPGD (15-Hydroxyprostaglandin Dehydrogenase) | AID 894, 2007 | 15-hydroxyprostaglandin dehydrogenase [NAD(+)] (Homo sapiens), P15428 | Potency, µM, actives largely listed as inhibitors | purified HPGD, NADH fluorescence kinetic, PGE2 substrate | hit rate 4.3% among 150,000; active = well fitted inhibition curve with a large enough effect, not every such curve was filed as active; inconclusive = small, poorly fitted or top-dose-only effect, or another doubt; inactive = no such curve, though single readings can be large or run the other way
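NADH formation kinetics: reaction with 30 uM PGE2 and 1 mM NAD+ (final), 20 nM enzyme, Tris-HCl pH 8 with Tween 20, after 15 min compound preincubation at room temperature. Fluorescence change, last versus first of five reads.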
p53ts 39C kill: qHTS Screen for Compounds that Selectively Target Cancer Cells with p53 Mutations: Cytotoxicity of p53ts Cells at the Nonpermissive Temperature | H1299-p53A138V viability at 39C, ATP luminescence, 24 h | Potency, µM (doses to about 46.1 µM), most hits filed as cytotoxic | hit rate 1.5% among 130,000; note: nearly all actives have a fitted effect of over 55% in size
A number is an active result; 0 = inactive; ? = inconclusive; - = not tested or not shown; [ ] = another dose, or the depositor's remark. Unless noted, calls come from the whole dose curve; as a rule, active = well fitted curve in the direction sought with a large enough effect; inconclusive = small, poorly fitted or top-dose-only effect, or another doubt; inactive = no such curve, though single readings can be large; an effect the other way counts as inactive or inconclusive.

SMILES	p53ts 32C tox	ALOX12 inhib	HPGD inh	p53ts 39C kill
Cc1cn2c(=O)cc(COc3ccc(NC(=O)c4ccc(C(C)(C)C)cc4)cc3)nc2s1	0	-	-	0
O=C1NN(c2ccccc2)C(=O)/C1=C/c1ccc(Sc2cccc3ccccc23)o1	-	0	17.8µM	-
Cc1nc2ccc3nc(NC(=O)c4ccc5c(c4)OCCO5)sc3c2s1	0	0	0	0
CCn1c(=N)n(CC(O)COc2ccccc2)c2ccccc21 (stereo unspecified)	0	-	-	0
Cc1[nH]c2ccccc2c1C(=O)CSC(=S)N(C)C1CCCCC1	-	0	0	-
CCCOc1ccc(-c2nn(-c3ccccc3)cc2C2NC(=O)NC(C)=C2C(=O)OC)cc1C (stereo unspecified)	0	-	-	?
N#C/C(=C/c1ccc2c(c1)OCO2)C(=O)NCCc1c[nH]c2ccccc12	-	0	0	-
CCC(=O)/C=C1/Sc2ccc(OC)cc2N1CC	-	0	0	-
CCOC(=O)c1ccc(NC(=O)c2cc(=O)c3cc(CC)ccc3o2)cc1	0	-	-	0
Cc1cc(C)n2nc(SCc3nnc(SCc4ccccc4C)s3)nc2n1	-	0	25µM	-
CCS(=O)(=O)Nc1ccc(C(=O)c2ccccc2)cc1	0	0	0.28µM	0
COc1cc(C2NC(=O)C(C#N)=C(S)N2c2ccc(C)cc2)ccc1OC(C)C (stereo unspecified)	-	?	25µM	-
O=C(CSc1nnc2c3c4c(sc3ncn12)CCCC4)NCc1ccco1	0	0	0	0
Cc1ccc(C(=O)NNC(=S)Nc2cccc(Cl)c2Cl)cc1[N+](=O)[O-]	-	0	11µM	-
CC1=CC(=C2C(=O)c3ccccc3C2=O)C=C(C)O1	0	0	0	0
Cc1ccnc(SCC(=O)c2ccc(Br)cc2)c1C#N	-	0	28µM	-
O=C(CC1COc2ccccc2O1)NCCc1ccccc1 (stereo unspecified)	-	0	7.1µM	-
COc1ccc(C(=S)N2CCCCCC2)cc1	0	0	16µM	0
COC(=O)c1ccc2c(c1)N(CC(=O)Nc1cccc(C(F)(F)F)c1)C(=O)c1ccccc1S2	0	-	-	0
COC(=O)c1sc(=S)n(-c2ccccc2OC)c1N	-	0	14µM	-
CN(c1ncnc2onc(-c3cccc(Cl)c3)c12)C1CCCCC1	0	-	-	0
Cc1ccc(NC(=O)Nc2nnc(SCC(=O)N(C(C)C)C(C)C)s2)cc1	0	-	-	0
Nc1nc(=O)n(C2OC(CO)C(O)C2O)cc1Cl (stereo unspecified)	0	0	0	0
Cc1ccc(CNC(=O)Cn2cc3c(n2)-c2c(oc(C(=O)N4CCOCC4)c2C)CC3)cc1	0	-	-	0
COC(=O)C(CC(=O)c1ccc(Br)cc1)n1ccnc1 (stereo unspecified)	0	?	2.5µM	0
SMILES	p53ts 32C tox	ALOX12 inhib	HPGD inh	p53ts 39C kill
COC(=O)c1cccc(-n2nnnc2SCC(=O)Nc2nc3c(s2)CCCC3)c1	0	0	20µM	0
COc1ccc2c(c1OC)C(=O)N1c3ccccc3C(=O)OC21 (stereo unspecified)	-	-	0	-
O=C1c2ccccc2C(=O)N1CCCCSc1nnnn1-c1ccccc1	0	0	7.94µM	0
CCOC(=O)/C(=C\C=C1/Sc2ccccc2N1CC)C(C)=O	-	0	0	-
COc1cc(C(=O)Nc2nnc(CC(C)(C)C)s2)c([N+](=O)[O-])cc1OC	-	0	0	-
COc1ccc(OCC(=O)Nc2cccc(OC)c2)cc1	0	0	?	0
COc1cccc(Cn2c(=O)cnc3cnc(Oc4ccccc4)nc32)c1	0	-	-	0
COC(=O)C/C=C\[C@@H](C)[C@@H](/C=N\OC[C@@H](O)COCc1ccco1)NS(=O)(=O)c1ccc(C)cc1	0[9.22 µM]	-	-	0[9.22 µM]
COc1ccc(NS(=O)(=O)c2ccc(N3CCCC3)c(NC(=S)Nc3cccc(S(=O)(=O)N(C)C)c3)c2)cc1	-	0	3.16µM	-
Cc1ccc(C)c(/C(O)=C2\C(=O)C(=O)N(Cc3cccnc3)C2c2cccnc2)c1 (stereo unspecified)	0	0	25µM	0
O=[N+]([O-])c1cccc(/C=N/n2c(C3CCCCC3)n[nH]c2=S)c1	0	0	2.5µM	0
O=C(NC1CC1)C1CCN(c2ccc(S(=O)(=O)N3CCOCC3)cc2Cl)CC1	0	0	25µM	0
Cc1nnc(Nc2ccc3c(c2)OCO3)c2ccccc12	0	0	0	0
COc1cc(-c2nc3cnccn3c2Nc2ccc(C(C)C)cc2)ccc1O	?	0	0	?
O=C(CCc1ccc(O)cc1)c1c(O)cc(O)cc1O[C@H]1OC(CO)C(O)C(O)C1O (stereo partly specified)	0	0	25.1µM	0
COc1ccc2c(c1OC)C(=O)N1c3ccccc3COC21 (stereo unspecified)	13µM	0	0	16µM
CCOc1cc(C2C(C(=O)OC)=C(C)NC3=C2C(=O)c2ccccc23)c(Br)cc1O (stereo unspecified)	0	-	-	0
O=C(CCCCCn1c(=S)[nH]c2ccccc2c1=O)N1CCOCC1	-	0	14.1µM	-
CC(C)c1ccc2nc3sc(C(=O)N4CCc5ccccc5C4)c(N)c3cc2c1	-	0	16µM	-
CSc1nnc(-c2sc3cc(C(F)(F)F)cnc3c2-c2ccccn2)n1C	-	0	?	-
Cc1ccc(Cc2cn3cc(-c4ccccc4)nc3s2)cc1	?	-	-	4µM
O=C(N/N=C/c1ccco1)c1cc(-c2ccccc2)n[nH]1	0	0	0	0
Cc1nc(N2C(=O)c3oc4ccccc4c(=O)c3C2c2ccccc2F)sc1C (stereo unspecified)	0	-	-	0
CCOc1cccc(CC(=O)N2CCc3c([nH]c4ccc(OC)cc34)C2c2ccc(F)cc2)c1OCC (stereo unspecified)	?	-	-	0
COc1cc(C(=S)N2CCOCC2)cc(OC)c1OC(=O)Cc1ccc(F)cc1	-	0	15.8µM	-
SMILES	p53ts 32C tox	ALOX12 inhib	HPGD inh	p53ts 39C kill
Cc1ccc(C)c(NC(=O)CSc2nnc(CCCCCNC(=O)OC(C)(C)C)o2)c1	?	0	18µM	0
CC(C)CCNC(=O)c1cnc2sc(N3CCCCC3)nn2c1=O	0	-	-	0
CCOc1ccc(C(=S)N2CCCC2)cc1	-	0	0	-
Cc1ccc2c(Cl)c(C(=O)NCC3CCCO3)sc2c1 (stereo unspecified)	-	0	14µM	-
N#Cc1ccc(CSc2nc(-c3cccs3)c3c(c2C(=O)O)CCCC3)cc1	0	0	18µM	0
CCOCC(=O)Nc1cccc(Br)c1	0	0	25µM	0
Cc1cc(/C=C2\C(=N)N3C(SCc4ccccc4)=NSC3=NC2=O)c(C)n1Cc1ccccc1	-	0	?	-
COc1ccc(/C=C/C(=O)c2cccs2)c(OC)c1	16µM	0	?	5µM
CS(=O)(=O)c1ncc(Cl)c(C(=O)Nc2ccc(N3CCOCC3)cc2)n1	12.6µM	0	0	?
Cc1ccc(/C=N/n2c(C)n[nH]c2=S)o1	-	0	0	-
Cc1ccc(CNc2nc(-c3ccco3)nn2C(=O)c2ccccc2[N+](=O)[O-])cc1	?	-	-	10µM
O=C(C1CC(c2ccc(F)cc2)=NO1)N1CCCCC1 (stereo unspecified)	0	0	0	0
CN(C)c1nc(N)nc(CSc2n[nH]c(-c3ccccc3)n2)n1	0	0	4µM	0
O=C(CSc1n[nH]c(-c2ccccc2O)n1)N1CCCc2ccccc21	0	?	10µM	0
CCCCC/C=C\C/C=C\C/C=C\CCCCCCC(=O)O	-	0	0	-
